From PubChem BioAssay AID1259416 (Broad Institute, 2018)
Several values for one entry are separate records, joined by “and”; a condition that tells them apart may be missing. Equal values may be shown once. The whole screen tested about 69,000 compounds, of which about 2,600 (3.8%) were called active. What follows is part of a selection rich in actives, with near analogues and random picks from the rest. Unmarked numbers belong to inactive results. No stated cut-off is given here; in the data, active means activity change below about -70% (passing the limit was not always enough); inconclusive means no clear call, values can overlap the other calls.

test: T. gondii growth inhibition with IFN-gamma, primary screen, cell-based (AID 1259416); conditions: Toxoplasma gondii growth in IFN-gamma-treated host cells; active compounds read low; concentration not given here;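 further: host cells are HeLa cells infected with Toxoplasma gondii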

SMILES | activity change, negative = inhibition
CCc1ccc(-n2cc3c(=O)n(C)c(=O)n(C)c3c2)cc1 | -61.6%
O=C(Nc1ccccc1Br)c1nc(Nc2ccccc2)c2ccccc2n1 | -74.2% (active)
NCC(=O)CCC(=O)OCc1ccccc1 | 9.17%
CC(C)(C)c1ccc(Oc2ccc(NC(=O)Cc3cccs3)cn2)cc1 | -76.9% (active)
CN(Cc1cccnc1)C1COC2(CCN(Cc3cccs3)CC2)C1 (stereo unspecified) | 1.79%
Cc1nn(C)cc1-c1ccnc(NCC2CCN(Cc3ccccc3)C2)n1 (stereo unspecified) | -13.6%
CCOC1C2CCC1N(S(=O)(=O)c1cccc(C)c1)CCO2 (stereo unspecified) | 16.8%
C=CCN(Cc1ccc(C)s1)C(=O)c1ccc(-c2nnn(C)n2)cc1 | -2.73%
COCc1ccc(C(=O)Nc2ccc3nc(C)[nH]c3c2)o1 | -55.3%
Clc1ccc(C(Cn2ccnc2)OCc2ccsc2Cl)c(Cl)c1 (stereo unspecified) | -59.6% and 3.6%
O=C(O)CCC(=O)N1CC2CCC(C1)N2C(=O)c1ccco1 | 61.2%
CNC1(c2nnnn2CCOC(=O)Nc2ccc(Cl)cc2)CCCC1 | 93.6%
NC(=O)Cc1csc(NC(=O)c2ccc3nc(C(F)(F)F)[nH]c3c2)n1 | -8.79%
Cc1cccc(CNC(=O)c2nc(Nc3cccc(C)c3)c3ccccc3n2)c1 | -89.5% (active)
N#Cc1ccc(C(=O)N2CCC3C2CCC(=O)N3c2cccnc2)cc1 (stereo unspecified) | -20.1%
O=C1CCCN1CC1CN(c2ncc(F)cn2)Cc2nccn2C1 (stereo unspecified) | 4.1%
C[C@H]1CN([C@@H](C)CO)C(=O)c2cccc(NC(=O)c3ccc(-c4nccs4)cc3)c2O[C@@H]1CN(C)C(=O)Nc1ccc(C(F)(F)F)cc1 | -80.3% (active)
O=C(/C=C/c1ccc(CN(CCO)CCc2c[nH]c3ccccc23)cc1)NO | -85.7% (active)
O=S(=O)(CCSCc1ccc(Cl)cc1)CCSCc1ccc(Cl)cc1 | -10%
CN(C(=O)Nc1ccc(Cl)cc1)n1cnc2ccccc2c1=O | -50.7%
COc1cccc(-c2cn[nH]c2C2CCCN2S(=O)(=O)c2ccc(Cl)cc2)c1 (stereo unspecified) | -31.9%
CCCCCc1ccc(C#Cc2ccc(OC(F)F)cc2)cc1 | 5.21%

SMILES | activity change, negative = inhibition
CCS(=O)(=O)N1CC2(CN(C(=O)c3ccc(F)cc3)[C@@H](CO)c3c2c2ccc(OC)cc2n3C)C1 | 62.5%
CN(C)c1ncnc2c1CCN(C(=O)c1ccnnc1)CC2 | -0.9%
CCCc1ccc(N2C(=O)C3CCC(C)CC3C2=O)cc1 (stereo unspecified) | 7.51%
CCN1CCN(c2ncnc3sc(C(=O)NCCc4c[nH]c5ccc(Cl)cc45)c(C)c23)CC1 | -83.1% (active)
COc1ccc(-c2[nH]ncc2CNC(=O)Cc2cccnc2)cc1 | -20.6%
CCc1cc(CN2CCCC2c2nc3ccc(C)cc3[nH]2)on1 (stereo unspecified) | 9.45%
CCOc1ccccc1CNC(=O)c1nc(-c2cccc(F)c2)n2c1CCCCC2 | -84.4% (active)
O=C(c1cccc(Cl)c1)N1CCC2(CC1)Nc1cc(F)ccc1-n1cccc12 | 50.9%
COc1cccc(CNC(=O)Nc2ccc(-c3nc(-c4cc(C)ccc4C)co3)cc2)c1 | -13%
CCOc1cccc(CC(=O)N2CCc3c([nH]c4ccccc34)C2c2ccc(F)cc2)c1OCC (stereo unspecified) | -74.9% (active)
CN(n1cnc2ccccc2c1=O)S(=O)(=O)c1cc(Cl)sc1Cl | -76.6% (active)
O=C(Nc1ccc(F)cc1F)c1c(O)c2ccccc2n(-c2ccccc2)c1=O | 24%
C[C@@H]1CCCCO[C@H](CN(C)C(=O)CCCN(C)C)[C@H](C)CN([C@@H](C)CO)C(=O)c2cc(NS(=O)(=O)c3ccc(Cl)cc3)ccc2O1 | -84.8% (active)
Cc1nc(-c2ccc(F)cc2)sc1-c1ccc(SCc2ccc(Br)cc2)nn1 | -0.254%
COC(=O)c1cc(NC(=O)S(=O)(=O)c2ccccc2)cc(C(=O)OC)c1 | 86.5%
Cc1nc(-c2cccc(F)c2)sc1CCNC(=O)C12CC3CC(CC(C3)C1)C2 | -46.4%
CC(=O)N1CCC(c2cc3c(ncn3C(C)C)c(-c3ccccc3)n2)CC1 | -106% (active)
COCCN1C(=O)CCc2cc(NC(=O)CC(C)(C)C)ccc21 | 3.59%
CCOCCn1nc(C)cc1C(=O)N1CCCC2(CNC(=O)O2)C1 (stereo unspecified) | -0.947%
Cc1ncc(C(=O)NCCCn2ccc3ccccc32)c(C)n1 | 2.92%
O=C(Cc1ccccc1)NCCc1nc(N2CCOCC2)ncc1C(=O)N1CCCC1 | 8.84%
COCC12CCCOC1CCN(S(=O)(=O)C1CC1)C2 (stereo unspecified) | 5.49%

SMILES | activity change, negative = inhibition
Fc1ccc2c(c1)C(c1cccnc1)=NNC(c1cccs1)=N2 | -8.32%
O=C(CCn1cnnn1)NCc1cnn2ccccc12 | 1.34%
COc1ccc(C)cc1NC(=O)C(=O)NCCc1sc(-c2ccc(F)cc2)nc1C | 0.139%
CN1C[C@@H]2C3(CCN(C(=O)Nc4ccccc4)CC3)CC[C@@]2(C(=O)N2CCCC2)C1 | 6.69%
CCC(c1ccccn1)N(C)C1CCNCC1 (stereo unspecified) | 16.8%
COCCC(=O)c1cc2c(s1)CCN2c1ccc(C)nn1 | 59.6%
O=C(NCc1ccc(F)cc1)c1c(O)c2cccnc2n(-c2cccc(F)c2)c1=O | -108% (active)
Cc1ccc(CN2CCC3(CC2)CC(NC(=O)C2CC2)CCO3)cc1C (stereo unspecified) | -5.15%
CC1Cc2ccccc2N1C(=O)CN1C(=O)COc2ccc(C(=O)c3cccs3)cc21 (stereo unspecified) | -43.3%
Cc1nc([C@@H]2C[C@H]3CCN(Cc4sccc4C)C[C@@H]3O2)no1 | 95.8%
CO[C@H](c1ccccc1)c1n[nH]c(Cc2ccccc2)n1 | 0.899%
Cc1ccc(-c2ccccc2-n2cnnc2)o1 | -6.57%
O=C(Cn1ncc2c(N3CCCC3)ncnc21)NCc1ccccc1 | 10.5%
CSc1nnc(SC)n1CCNC(=O)Nc1cccc(Cl)c1 | -80.6% (active)
O=C(O)CC1(CC(=O)Nc2ccc(N3CCCCC3)cc2)CCCCC1 | 96.8%
N#Cc1ccc(-c2ccc([C@@H]3[C@@H](CO)N4C(=O)CNC[C@H]34)cc2)cc1 | -24.8%
CC(=O)N1CCn2c(-c3cnn(C)c3)cnc2C12CCN(S(=O)(=O)C1CC1)CC2 | 7.11%
CSc1nn2c(C)cc(C)nc2c1C#N | 44.4%
CC(C)(C)c1ccc(C(=O)NC(=S)Nc2ccc(N3CCCCC3)cc2)cc1 | -87.8% (active)
C[C@@H]1CCCCO[C@H](CN(C)Cc2ccc3c(c2)OCO3)[C@H](C)CN([C@@H](C)CO)C(=O)c2cc(NS(=O)(=O)c3cn(C)cn3)ccc2O1 | 11.5%
C[C@H]1CN([C@@H](C)CO)C(=O)CCCn2cc(nn2)CO[C@@H]1CN(C)S(=O)(=O)c1cccc(C#N)c1 | 24.6%
CC1(C)[C@@H](O[C@H]2O[C@H](C(=O)O)[C@@H](O)[C@H](O)[C@@H]2O[C@@H]2O[C@H](C(=O)O)[C@@H](O)[C@H](O)[C@H]2O)CC[C@@]2(C)[C@H]3C(=O)C=C4[C@@H]5C[C@@](C)(C(=O)O)CC[C@]5(C)CC[C@@]4(C)[C@]3(C)CC[C@@H]12 | 15.6%

SMILES | activity change, negative = inhibition
CCCCCC(O)c1cccc(OCc2ccc3ccccc3n2)c1 (stereo unspecified) | 74.5% and 28.6%
COc1ccc(-n2c(=O)c(C(=O)Nc3ccccc3C)c(O)c3cccnc32)cc1 | 33.1%
CN1C(=O)c2cc(NC(=O)C3CCOCC3)ccc2OC[C@@H]2O[C@H](CC(=O)NCc3ccccc3F)CC[C@H]21 | 11.5%
CC(C(=O)NCc1ccccc1F)N(c1ccccc1)S(C)(=O)=O (stereo unspecified) | 12.1%
CN1Cc2ccccc2CC2(CCN(Cc3ccsc3)CC2)C1=O | 0.416%
COCC(=O)N1CCC(N(C)Cc2ccccc2)CC1C(=O)O (stereo unspecified) | 3.74%
COc1cc(COC2CN(C(=O)c3csc(SC)n3)CC(=O)N(C(C)C)C2)cc(OC)c1 (stereo unspecified) | -6.26%
CCc1cn[nH]c1C1CCN(C(=O)C2COc3c(cccc3OC)C2)CC1 (stereo unspecified) | -0.504%
COc1ccccc1CCC(=O)N1CCC2(CC1)Nc1cccnc1NC2=NC(C)(C)C | 74.7%
Cc1nc2cc(C(=O)NC3(c4ccc5c(c4)OCO5)CCCC3)ccc2s1 | -5.47%
O=C1CC(c2cccnc2)c2cnn(CC3CC3)c2N1 (stereo unspecified) | 6.49%
COCC1CN(c2ccc(C)nn2)Cc2cnn(C)c21 (stereo unspecified) | -0.315%
CCCC(=O)NCCc1sc(-c2cccc(F)c2)nc1C | 257%
CC1CCCCC12NC(=O)N(CC(=O)N1CCN(Cc3ccccn3)CC1)C2=O (stereo unspecified) | 13.9%
COc1ccc(Cl)cc1S(=O)(=O)N1CCC(c2nc(C(=O)N(C)C)c(C)o2)CC1 | -56%
Nc1cc(N2C[C@H]3CC=CC[C@H]3C2)nc(N2CCOCC2)n1 | 14.9%
Cc1ccc(S(=O)(=O)Nc2ccc3c(c2)C(=O)N([C@H](C)CO)C[C@@H](C)[C@H](CN(C)S(=O)(=O)c2cccs2)OCCCC[C@@H](C)O3)cc1 | -131% (active)
COc1ccc2c(C3C(=O)c4ccccc4C3=O)nccc2c1 | -108% (active)
Cc1cccc(OC2CCN(C(=O)c3ccc(OCc4nonc4C)cc3)CC2)c1 | -46.1%
Cc1ccccc1NC(=O)c1ccc2ccc(N3CCN(CC4CC4)CC3)n2c1 | 2.07%
